Hits are enriched below; roughly 6% of the tested compounds scored in any of these assays.
D1 agonist: agonists of human D1 dopamine receptor; AID 504660; HEK293 T-REx D1 cells, calcium flux, agonist mode; P21728; 360,000 compounds, 1% hits; activation, % at 2 µM; in the data active = activation above about 30%; note: 0% is about no effect
Target sequence (P21728 whole entry, looked up): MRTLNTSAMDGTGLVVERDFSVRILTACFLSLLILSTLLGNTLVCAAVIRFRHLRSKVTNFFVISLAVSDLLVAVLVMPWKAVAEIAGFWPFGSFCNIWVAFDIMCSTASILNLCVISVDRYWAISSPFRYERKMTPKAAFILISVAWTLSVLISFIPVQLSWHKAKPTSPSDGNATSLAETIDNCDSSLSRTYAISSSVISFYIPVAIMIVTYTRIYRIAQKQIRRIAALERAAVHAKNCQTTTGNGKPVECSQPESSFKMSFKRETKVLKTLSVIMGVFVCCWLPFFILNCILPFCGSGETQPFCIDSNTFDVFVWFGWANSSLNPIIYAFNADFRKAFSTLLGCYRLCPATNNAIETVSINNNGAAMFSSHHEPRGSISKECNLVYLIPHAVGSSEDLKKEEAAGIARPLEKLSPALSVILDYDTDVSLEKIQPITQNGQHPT
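Inducible HEK293 T-REx D1 cells, force-coupled to calcium signalling, were plated at 4000 cells/well with tetracycline and held overnight at 30 C. After no-wash calcium dye loading, compound-evoked calcium rise over 180 s flagged agonists.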
D3 antag: D3 dopamine receptor (human) antagonism; D3R cells, DiscoveRx beta-arrestin luminescence, antagonist mode; stronger effect = lower value; max response, negative = inhibition, %; 360,000 compounds, 2.5% hits; AID 652054; in the data active = max response below about -50%; inconclusive = no clear call, values can overlap the other calls; note: % is set by controls: 0 for no effect and ±100 for the full control effect
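Cells expressing the human receptor were seeded at 1500 cells/well, incubated overnight at 37 degrees C in 5% CO2, then exposed to library compounds with dopamine controls for 90 minutes at 37 degrees C before luminescent detection.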
D1 antag: antagonists of human D1 dopamine receptor; P21728; HEK293 TREx D1 cells, calcium flux, dopamine EC80; stronger effect = lower value; activity change, negative = inhibition, % at 10 µM; 360,000 compounds, 3.2% hits; in the data active = activity change below about -30%; note: % is set by controls: 0 for no effect and ±100 for the full control effect
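Cells carrying a force-coupled, tetracycline-inducible human D1 receptor report calcium flux. Each well gets a 10 s baseline, compound with 180 s monitoring, then an EC80 dopamine stimulus with a second 180 s kinetic read.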
D1 potentiator: potentiators of human D1 dopamine receptor | potentiation, % at 10 µM | P21728 | 360,000 compounds, 0.036% hits | HEK293 TREx D1 cells, calcium flux, dopamine EC20 potentiation; in the data active = potentiation above about 30%; note: 0% is about no effect
D3 ag: activates the human D3 dopamine receptor. 410,000 compounds, 0.58% hits. max activation, %. AID 652048. P35462. D3R DiscoveRx beta-arrestin cells, luminescence, 90 min; in the data active = max activation above about 30%; note: 0% is about no effect
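Agonist mode: compounds and dopamine controls were applied to plated cells for 90 min at 37 degrees C after an overnight attachment at 1500 cells/well. Luminescent read-out followed 30 - 60 minutes at room temperature with DiscoveRx detection reagent.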
The depositor's hits bear a star; ! = not active in a repeat.

Screening COc1cc(C)c(Cl)cc1S(=O)(=O)NCCc1c(C)[nH]c2ccccc12 returned D1 agonist -0.5, D1 antag 6.5, D1 potentiator -5.0 and D3 ag 0.6.
`CC(CNC(=O)CCC(=O)N1CCOc2ccc(Cl)cc21)c1ccccc1` (configuration not stated) gave D1 agonist 4.1, D3 antag -50.1*, D1 antag 6.9, D1 potentiator -2.7 and D3 ag -15.3.
`COC(=O)c1cc(Nc2nc3ccccc3nc2NS(=O)(=O)c2ccc(C)cc2)ccc1Cl` gave D1 agonist 16.5, D1 antag -30.7*, D1 potentiator -4.2 and D3 ag 5.0.
For Cc1cccc([C@@H](NC(=O)OC(C)(C)C)C(=O)OC(C)(C)C)c1 the results were D1 agonist -4.7, D3 antag 8.3, D1 potentiator 5.0 and D3 ag 3.7.
`CC1CCCCN1CCCNC(=O)c1sc2ncccc2c1-n1cccc1` (configuration not stated) gave D1 agonist 0.0, D1 antag -9.8, D1 potentiator -4.0 and D3 ag -24.0.
`Cc1[nH]n2c(=O)c3c(nc2c1-c1ccccc1)CCC3` gave D1 agonist 2.7, D3 antag inconclusive, D1 antag 2.9, D1 potentiator -3.7 and D3 ag -29.1.
For O=C(/C=C/c1ccc(Br)cc1)NC(=S)NNC(=O)c1ccco1 the results were D1 agonist -1.8, D3 antag -83.6*, D1 antag -18.5, D1 potentiator 1.5 and D3 ag -9.8.
CCCN(C(=O)c1coc(=O)c2ccccc12)c1ccccc1C was read as D1 agonist 1.4, D1 antag 0.9, D1 potentiator 0.2 and D3 ag -17.3.
CCN1CCCC1CNC(=O)c1[nH]c2ccc(OC)cc2c1C (configuration not stated) was read as D1 agonist 4.1, D3 antag -60.9*, D1 antag -15.1, D1 potentiator -7.0 and D3 ag -14.6.
Screening O=C(CSC(=S)N1CCCC1)N(Cc1nnc(-c2ccccc2Cl)o1)C1CC1 returned D1 agonist 5.3, D3 antag 5.8, D1 antag -66.9* and D3 ag 2.4.
`Cc1ccccc1C(=O)NC(=S)Nc1ccc(S(=O)(=O)N2CCN(C)CC2)cc1` gave D1 agonist 6.6, D3 antag -12.2, D1 antag -4.3, D1 potentiator -11.8 and D3 ag -2.6.
CCOC(=O)CC(/C(C)=N\O)c1ccccc1 (configuration not stated) was read as D1 agonist 0.7, D3 antag 31.7, D1 antag -74.9*, D1 potentiator 1.1 and D3 ag 6.6.
`Cc1ccccc1CNC(=O)C1CCN(c2nnc(-n3c(C)ccc3C)s2)CC1` gave D1 agonist -1.6, D1 antag -7.4, D1 potentiator -1.2 and D3 ag -6.0.
`O=C1CCc2cc(OCCCCc3nnnn3C3CCCCC3)ccc2N1` gave D1 agonist 8.5, D3 antag 21.1, D1 antag -42.5*!, D1 potentiator -3.1 and D3 ag 12.2.
Screening CCC1CCCCN1CCCNC(=O)CN1C(=O)COc2ccc(S(=O)(=O)N3CCOCC3)cc21 (configuration not stated) returned D1 agonist 0.4, D3 antag -13.0, D1 antag -38.0*, D1 potentiator 1.0 and D3 ag -7.3.
COc1ccc(CNCCC(c2ccccc2)c2ccc3c(c2)OCO3)cc1 (configuration not stated) was read as D1 agonist 132.8*, D3 antag -73.6*, D1 antag -15.9, D1 potentiator 3.3 and D3 ag -19.6.
CCOC(=O)c1ccc2c(c1)N(C)C(=O)c1ccccc1S2 was read as D1 agonist 0.9, D3 antag 6.0, D1 antag 3.3, D1 potentiator -1.5 and D3 ag -5.2.
CN(Cc1ccccc1)S(=O)(=O)c1nnc(NC(=O)c2ccccc2Cl)s1 was read as D1 agonist 1.2, D1 antag -3.7, D1 potentiator -2.5 and D3 ag -18.9.
Screening O=C(CNc1cccc(S(=O)(=O)N2CCCCCC2)c1)Nc1cccc([N+](=O)[O-])c1 returned D1 agonist 8.2, D3 antag -6.0, D1 antag -32.3*, D1 potentiator -10.8 and D3 ag 0.7.
Screening O=C(c1ccccc1NS(=O)(=O)c1ccc(F)cc1)N1CCCCC1 returned D1 agonist 5.3, D3 antag -20.7, D1 antag 14.2, D1 potentiator -1.5 and D3 ag -8.5.
Brc1cccc(OCCN2CCc3ccccc3C2)c1 was read as D1 agonist 4.3, D3 antag -73.2*, D1 antag 10.4, D1 potentiator -7.9 and D3 ag 8.2.
For O=C(CSc1nnc(-c2ccccc2Cl)o1)N1CCCc2ccccc21 the results were D1 agonist 9.0, D1 antag -6.8, D1 potentiator -2.4 and D3 ag 1.0.
Screening O=C(Nc1nc(-c2ccccc2)cs1)C1CCCO1 (configuration not stated) returned D1 agonist 4.0, D3 antag -90.8*, D1 antag -17.7, D1 potentiator -0.1 and D3 ag 5.2.
For C#CCCCCCCC#CCN(C)C the results were D1 agonist 3.0, D3 antag -58.1*, D1 antag -25.8, D1 potentiator 1.9 and D3 ag -15.3.
O=C(Cc1cccs1)NNC(=S)NCc1ccc(Cl)cc1 was read as D1 agonist 1.0, D3 antag -18.0, D1 antag -11.1, D1 potentiator -3.2 and D3 ag -11.1.
Cc1cccc2cc(CN(Cc3ccco3)C(=O)c3ccncc3)c(=O)[nH]c12 was read as D1 agonist 0.8, D3 antag inconclusive, D1 antag -70.0*, D1 potentiator 1.6 and D3 ag 3.3.
`Cc1cc(C)nc(NS(=O)(=O)c2ccc(NC(=S)NC(=O)c3cccnc3)cc2)n1` gave D1 agonist 4.0, D3 antag inconclusive, D1 antag -7.6, D1 potentiator -4.3 and D3 ag -13.4.
Screening CN(C(=O)c1ccno1)c1nnc(-c2ccccn2)s1 returned D1 agonist -0.3, D3 antag -27.4, D1 antag -34.6*, D1 potentiator -12.0 and D3 ag 0.1.
`N=c1n(CCN2CCCCC2)c2ccccc2n1CC(=O)c1cccs1` gave D1 agonist 0.3, D3 antag -63.1*, D1 antag -2.3, D1 potentiator -7.9 and D3 ag -37.9.
Screening CCOC(=O)CSc1nc(-c2ccc(Cl)cc2)cc(C(F)(F)F)c1C#N returned D1 agonist 28.7, D1 antag 6.2, D1 potentiator 1.2 and D3 ag 9.9.
`O=C(Nc1ccccc1)C1=C[C@H](c2csc3ccccc23)C[C@H](OCc2ccc(CO)cc2)O1` gave D1 agonist 3.9, D3 antag 3.7, D1 antag 5.2, D1 potentiator -4.5 and D3 ag 36.3*.

Source: PubChem BioAssay (National Center for Advancing Translational Sciences (NCATS))
